# Results as given in PubChem BioAssay (EPA / NIEHS).
# Inconclusive results are not listed. The source made the active and inactive calls. The calls were made as follows: active = hit-call score of the fitted dose curve at least 0.9, where 1 is the maximum; inconclusive = response in the unintended direction; inactive = score below 0.9.
# Target: rat CYP1A2, Cyp1a2 (gene 24297) (UniProt P04799)
# Experiment: NVS_ADME_rCYP1A2: NovaScreen (NVS) CYP450-related Enzyme Activity (ADME) Assay for rat CYP1A2 (AID 2283115)
# Description: NVS_ADME_rCYP1A2 is a biochemical, single-readout assay that uses extracted gene-proteins in a cell-free assay. Measurements were taken 1 hour after chemical dosing in a 96-well plate.NVS_ADME_rCYP1A2 is one of one assay component(s) measured or calculated from the NVS_ADME_rCYP1A2 assay. It is designed to make measurements of enzyme activity, a form of enzyme reporter, as detected with fluorescence intensity signals by Fluorescence technology.Data from the assay component NVS_ADME_rCYP1A2 was analyzed into 1 assay endpoint. This assay endpoint, NVS_ADME_rCYP1A2, was analyzed in the positive analysis fitting direction relative to Acetonitrile as the negative control and baseline of activity. Using a type of enzyme reporter, loss-of-signal activity can be used to understand changes in the enzymatic activity as they relate to the gene Cyp1a2. Furthermore, this assay endpoint can be referred to as a primary readout, because this assay has produced multiple assay endpoints where this one serves a enzymatic activity function. To generalize the intended target to other relatable targets, this assay endpoint is annotated to the cyp intended target family, where the subfamily is xenobiotic metabolism.
# Binding assays used specific radioligands (tritiated, iodinated) with non-radioactive competitive displacement ligands in agonist or antagonist protocols (as indicated) and various reference compounds and inhibitors to titrate specific binding to receptors and transporters. Most enzyme assays (CYPs, kinases, phosphatases, proteases, HDACs) used recombinant protein and specific substrates (fluorescence mostly, some colorimetric and radioactive) and inhibitors, followed by a biochemical separation of substrate and product. All assays for the biochemical HTS were initially run in duplicate at a single concentration (10 uM for CYP450 assays and 25 uM for all others). […] Each assay was run with positive and negative controls, and concurrent controls on every plate. The follow-up (secondary) screen tested active chemical-pairs in concentration series, as well as a few additional assays not tested in the primary screen, some selected negative inactives, and several cases re-run in the concentration series for confirmatory purposes.
# Sequence of rat CYP1A2, Cyp1a2 (gene 24297) (P04799 whole entry, looked up): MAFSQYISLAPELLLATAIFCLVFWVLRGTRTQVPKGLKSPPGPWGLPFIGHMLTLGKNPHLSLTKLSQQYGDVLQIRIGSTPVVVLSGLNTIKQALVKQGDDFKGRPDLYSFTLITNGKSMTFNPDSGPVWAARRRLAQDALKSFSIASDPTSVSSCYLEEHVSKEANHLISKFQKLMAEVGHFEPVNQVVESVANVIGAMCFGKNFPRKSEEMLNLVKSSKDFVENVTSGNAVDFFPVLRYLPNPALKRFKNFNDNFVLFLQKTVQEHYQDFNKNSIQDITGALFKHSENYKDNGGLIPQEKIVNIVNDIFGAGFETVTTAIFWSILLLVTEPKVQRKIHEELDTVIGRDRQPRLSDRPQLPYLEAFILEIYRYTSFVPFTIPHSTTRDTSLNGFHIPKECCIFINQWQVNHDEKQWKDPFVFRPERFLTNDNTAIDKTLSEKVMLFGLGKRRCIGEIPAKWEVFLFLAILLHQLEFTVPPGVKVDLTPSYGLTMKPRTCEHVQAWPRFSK
Structure (SMILES),outcome,AC50
c1ccc2c(c1)c1cccc3ccc4cccc2c4c31,inactive,–
c1cc[nH]c1,inactive,–
CNNCc1ccc(C(=O)NC(C)C)cc1,inactive,–
c1ccc2[nH]c(-c3cscn3)nc2c1,inactive,–
c1ccc2sc(SN(C3CCCCC3)C3CCCCC3)nc2c1,inactive,–
O=S1(=O)CC(Cl)(Cl)C(Cl)(Cl)C1,inactive,–
NC(=S)NNC(N)=S,inactive,–
CCOC(=O)C1=NOC(c2ccccc2)(c2ccccc2)C1,inactive,–
CCCCCCC(C)OC(=O)CCCCC(=O)OC(C)CCCCCC (centres undefined),inactive,–
COc1ccc(C(=O)/C(Br)=C\C(=O)O)cc1,inactive,–
CN(C)C(=O)Nc1ccc(Cl)c(Cl)c1,inactive,–
COC(=O)CSc1cc(N=c2sc(=O)n3n2CCCC3)c(F)cc1Cl,inactive,–
CCN(CC)c1ccc2c(C)cc(=O)oc2c1,–,8.15 µM (active)
CO[Si](CCC1CCC2OC2C1)(OC)OC (centres undefined),inactive,–
O=C1c2ccccc2C(=O)c2c(O)ccc(O)c21,inactive,–
CCC(C)c1cc([N+](=O)[O-])cc([N+](=O)[O-])c1OC(=O)OC(C)C (centres undefined),inactive,–
O=C1OC2(c3cc(Br)c(O)c(Br)c3Oc3c2cc(Br)c(O)c3Br)c2c(Cl)c(Cl)c(Cl)c(Cl)c21,inactive,–
CSC(=O)c1cccc2nnsc12,inactive,–
CCCCOCCOCCOCc1cc2c(cc1CCC)OCO2,inactive,–
